In the library only some 7.3% were active in any assay of this set; here they are far more common.
FMDV antiviral: blocks foot and mouth disease virus. hit rate 1.2% among 410,000. FMDV antiviral cell-based qHTS. Potency, µM (titrated, usually from 57.9 µM), without a hit: top-dose activity change, negative = inhibition, actives largely listed as inhibitors; calls by dose curve; tested in HEK293T cells; note: read-out not given here; potency is the fitted concentration of half-maximal effect; nearly all actives have a fitted effect of over 45% in size
HCMV inh: blocks human cytomegalovirus replication | activity change, negative = inhibition, % at 57.5 µM | HFF cells, HCMV-luciferase reporter, 72 h; active compounds read low | hit rate 4.5% among 410,000; in the data active = activity change below about -60%; inconclusive = no clear call, values can overlap the other calls; inactive = above about -39%
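After 16 h attachment at 37C, HFF cells received test compound and HCMV-luciferase (1 PFU/cell); reporter luminescence read 72 h later, data normalized against buffer-only and known inhibitor Salinomycin.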
HCV inh: HCV inhibition | AID 651820 | Potency, µM (doses to about 41.8 µM), for inactives: top-dose activity change, negative = inhibition, actives largely listed as inhibitors | Huh7.5.1 HCVcc-Cre infection, luciferase reporter, 44 h | hit rate 3.4% among 340,000; active = well fitted inhibition curve with a large enough effect; inconclusive = small, poorly fitted or top-dose-only effect, or another doubt; inactive = no such curve, though single readings can be large or run the other way; note: potency is the fitted concentration of half-maximal effect
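Compounds are dispensed onto cells plated 4 h earlier at 1,000 per well, with HCVcc-Cre virus (about 0.5 moi) added next. Following 44 h of culture, luminescent signal is measured for 15 sec after 15 min with substrate at room temperature.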
Vaccinia Venus: inhibitors of vaccinia virus (Venus reporter); Potency, µM (titrated, usually from 36.5 µM), for the others: top-dose activity change, negative = inhibition, hits mostly inhibitors; Vaccinia virus Venus reporter expression, fluorescence; AID 720580; hit rate 0.46% among 330,000; calls by dose curve; tested in A549 cells; note: potency is the fitted concentration of half-maximal effect; nearly all actives have a fitted effect of over 30% in size
VACV mCherry inh: vaccinia inhibition (mCherry reporter); hit rate 0.63% among 310,000; AID 720579; Potency, µM (highest dose often 36.5 µM), inactives show at the highest dose activity change, negative = inhibition, usual class: inhibitors; Vaccinia virus mCherry reporter infection, fluorescence; calls by dose curve; tested in A549 cells; note: potency is the fitted concentration of half-maximal effect; nearly all actives have a fitted effect of over 35% in size
* marks the source's active call; other numbers are inactive results; i = inactive; ? = inconclusive; · = not tested or not shown; [ ] = dose if it differs, or a comment. % is set by controls: 0 for no effect and ±100 for the full control effect.

SMILES | FMDV antiviral | HCMV inh | HCV inh | Vaccinia Venus | VACV mCherry inh
Cc1ccc(Oc2ccc(OCC(=O)NC(CC(C)C)C(=O)O)cc2)cc1 (configuration not stated) | 2% | -65* | 13% | -1% | -3%
CCc1cc(C(=O)NNC(=S)NC(C)c2ccccc2)cs1 (configuration not stated) | -25% | -73* | 1% | · | ·
CN(c1ccc(C(=O)N2CCN(Cc3ccccc3)CC2)cc1)S(=O)(=O)c1ccc(Cl)cc1 | -23% | -63* | 10µM* | -21% | -5%
COc1ccc(S(=O)(=O)N2CCSC2c2ccc(OC)c(OC)c2)cc1 (configuration not stated) | ? | -62* | 7% | · | ·
O=C(Nc1ccc(Cl)c(-c2nc3ccccc3o2)c1)c1ccc(-c2cccc([N+](=O)[O-])c2)o1 | -10% | -103* | · | -3% | -3%
CCCCCCCCN | · | -12 | · | · | ·
COc1ccc(/C=C2/Sc3ccc(C(=O)NCCCN4CCOCC4)cc3NC2=O)cc1OC | -27% | 98 | 7.9µM* | -21% | i
COc1cc(C(=O)NCCNc2nc3ccc(C)cc3cc2C#N)cc(OC)c1OC | -3% | 12 | -23% | · | ·
O=C1C(Cl)=C(NCCCN2CCOCC2)C(=O)c2ccccc21 | -29% | 6 | 10µM* | 23% | -11%
N#Cc1cc2c(nc1SCC(=O)N1CCOCC1)CCCCC2 | · | -77* | 2% | -3% | i
CC(=O)NC1=NC(=O)/C(=C/c2cn(C(C)=O)nc2-c2ccccc2)S1 | -11% | ? | -3% | · | ·
COc1ccc(C(NC(=O)c2cccnc2)c2cc(Cl)c3cccnc3c2O)cc1OC (configuration not stated) | ? | -97* | 8.9µM* | ? | -11%[1.46 µM]
CN(C)CCNC(=O)c1cccc2ccc(-c3ccc(-c4ccccc4)cc3)nc12 | 0% | 8 | ? | 13µM* | ?
CC1=CC(C)(C)N(C(=O)CSc2nnc(N)s2)c2cc(C)c(C)cc21 | -25% | 25 | ? | · | ·
COc1ccc(Cl)cc1C(=O)Nc1ccccc1N1CCCCC1 | ? | -15 | 11µM* | · | ·
COc1ccc(NC(=O)c2sc3nc(C)c(C(=O)Nc4ccc(C)cc4C)c(-c4ccc(C)o4)c3c2N)cc1 | -8% | -6 | · | 0% | -9%
COc1ccc(-n2nc3c(N4CCC(C(=O)NCc5cccc(C)c5)CC4)nnc(C)c3c2C)cc1 | -5% | -100* | ? | · | ·
Cc1ccc(C(=O)Nc2ccc3ncccc3c2)cc1 | 14µM* | -64* | -23% | -17% | -11%
Cn1c(CNc2nc3ccccc3n2CCN2CCCCC2)nc2ccccc21 | -11% | 51 | ? | ? | i
CCCCn1nc(C(=O)N(C)C2CCCCC2)c2ccccc2c1=O | -15% | -106* | 1% | · | ·
O=C1NC[C@@H](CCCCN2C[C@H](Cc3ccccc3)N(CCC3CCCCC3)C(=O)C2=O)N(CC2CCCCC2)C1=O | 39% | -17 | · | -21% | 1%
Cc1cc(C(=O)N/N=C/c2cc(Br)cc(Br)c2OC(=O)c2ccccc2)n[nH]1 | · | · | 1% | · | ·
Cc1cc(N2CCN(C)CC2)nc2ccc(NC(=O)Nc3cccc(Cl)c3)cc12 | 3% | -99* | · | -24% | 14%
CC(C)N(C(=O)[C@H]1C[C@H](CC(=O)NCCCN(C)C)C(=O)N2CCc3c([nH]c4ccc(Cl)cc34)[C@]12C)C(C)C | -14% | -10 | 10µM* | -5% | i
Cc1cc(Br)ccc1NC(=O)COC(=O)c1ccccc1OCC(=O)N(C)C | · | · | · | -3% | 3%
SMILES | FMDV antiviral | HCMV inh | HCV inh | Vaccinia Venus | VACV mCherry inh
O=C(COc1ccc(S(=O)(=O)N2CCOCC2)cc1Cl)NC1CC1 | -12% | -10 | 14% | -11% | -14%
COc1cccc(N2CCN(C(=O)C3CCCN(S(=O)(=O)c4cccc5nsnc45)C3)CC2)c1 (configuration not stated) | -24% | -8 | · | 1% | -17%
CCN(CC)CCOC(=O)c1ccc(NC(=O)c2nn(-c3ccc(C)cc3)c(=O)c3c2c2ccccc2n3C)cc1 | -11% | -100* | · | 5µM* | 5.6µM*
COc1cc2c(cc1OC)CN(c1nc(CN3CCCCC3)nc3sc4c(c13)CCCC4)CC2 | -7% | 37 | 22µM* | -4% | -7%
O=C(N/N=C/c1c(F)cccc1Cl)C1CC1 | 5% | -6 | 0% | · | ·
CCOC(=O)c1[nH]c(C)c(C(=O)c2cc(F)ccc2F)c1C | 10% | -86* | ? | · | ·
CSCCC(=O)N1CCC(CCC(=O)NC2CC2)CC1 | -18% | 13 | 23% | -17% | -13%
CCCc1c(-c2ccccc2F)ncn1CCc1ccccc1OC | 32µM* | -95* | · | -16% | -26%
CCOC(=O)CN1C(=O)C2(OCCCO2)c2cc(Br)ccc21 | -12% | -6 | 9% | -14% | i
Cc1cc(C(=O)NC2CCCc3c2cnn3-c2ccc(C(C)(C)C)cc2)nn1C (configuration not stated) | ? | -78* | 7.1µM* | -29% | -29%
O=C(Nc1ccccc1)c1ccc(-c2ccc([N+](=O)[O-])cc2)o1 | 1% | -66* | -15% | -15% | -4%
Cc1ccsc1CN(C)CC(=O)NCC(=O)Nc1ccc(F)c(F)c1F | 23% | ? | 5% | · | ·
CC1(C)S[C@@H]2[C@H](NC(=O)COc3ccccc3)C(=O)N2C1C(=O)OCC1CCCCC1 (some centres not stated) | -14% | -5 | 7% | -6% | i
Cc1ccccc1NC(=O)c1cn(-c2ccccc2)nc1-c1ccccc1 | ? | ? | ? | -1% | -14%
NCCCC[C@H]1CNC(=O)C(=O)N1CCCCC1CCCCC1 | 5% | -3 | 17% | 0% | -6%
Cc1cccc(NCc2ccc(N(C)C)cc2)n1 | -10% | -1 | -22% | -2% | -18%
C/C(=N\NC(=O)c1cc(-c2cccnc2)nc2ccccc12)c1ccccc1O | 30% | -102* | 4µM* | ? | ?
COc1ccc(CCC(=O)Nc2ccc(S(=O)(=O)N3CCOCC3)cc2)cc1OC | -24% | 10 | · | -27% | -8%
CC(C)(C)OC(=O)N[C@@H](Cc1ccccc1)C(=O)N1CCC(C(=O)O)CC1 | -10% | -22 | 16% | -7% | ·
COc1ccccc1C(=O)OCc1cc(=O)n2nc(C3CCCCC3)sc2n1 | ? | 25 | · | -5% | -12%
CN1CCN(CC(=O)Nc2sc3c(c2C(=O)Nc2ccccc2)CCCC3)CC1 | -2% | 19 | ? | · | ·
COC(=O)COc1ccc(C2C(C(=O)OC)=C(C)NC3=C2C(=O)c2ccccc23)cc1OC (configuration not stated) | -16% | -108* | · | -6% | -5%
CCN(CC)S(=O)(=O)c1ccc(-c2ccc(S(=O)(=O)N(CC)CC)cc2)cc1 | ? | -64* | ? | · | ·
C=CCn1c(SCC(=O)N(CC)C2CCS(=O)(=O)C2)nc2cc(C(=O)O)ccc2c1=O (configuration not stated) | -10% | -39 | ? | · | ·
COc1cc(=O)n2c(c1C(=O)NC(C)c1ccco1)CCN(C(=O)c1cc(C)cc(C)c1)CC2 (configuration not stated) | 28% | · | · | -12% | -16%
N#Cc1cccc(C(Br)S(=O)(=O)c2ccccc2)c1 (configuration not stated) | -26% | -91* | · | ? | ?
